# From PubChem BioAssay (NCI)
# About 83,000 compounds went through this panel and 20% of them were active in at least one assay; those are over-represented in the sample as a whole.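 Step 1: grow cells in 96-well plates. Step 2: add test compound at a single concentration. Step 3: incubate 48 h. Step 4: record percent growth.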 Unmarked numbers belong to inactive results. Active and inactive are the calls of the source. How the source made its calls: active means growth percent below 10; inactive means the rest.
# System: HL-60(TB) leukemia
# Test: NCI-60 one-dose screen, 48 h (100 = growth as untreated, 0 = no growth, -100 = all killed)
# Conditions: 10 µM unless noted
row,Compound,growth
1,CC[C@@H](C(=O)[C@@H](C)[C@@H](O)[C@H](C)[C@@H]1O[C@@H]([C@@H](CC)C(=O)O)CC[C@@H]1C)[C@H]1OC2(C=C[C@@H](O)[C@]3(CC[C@@](C)([C@H]4CC[C@](O)(CC)[C@H](C)O4)O3)O2)[C@H](C)C[C@@H]1C (stereo partly specified),-45.6% (active)
2,CCOc1ccc(/C=N/Nc2cc(C)nc3ccc(Br)cc23)cc1,53.3%
3,CSC(=N\N=C\c1ccc(N(C)C)cc1)/N=C/N(C)C,105%
4,O=S(=O)(OCCOS(=O)(=O)c1ccccc1)c1ccccc1,92.5%
5,CCOC(=O)c1sc(NC(=O)COc2ccc(/C=C3\CCc4cc(OC)ccc4C3=O)cc2)nc1C,-57.4% (active)
6,COc1ccc(CN2CCCC(C(=O)c3ccc(C(F)(F)F)cc3)C2)c(O)c1 (stereo unspecified),17%
7,Nc1n[nH]c2cccc(C#Cc3cccc(NC(=O)c4ccc(N5CCOCC5)c(C(F)(F)F)c4)c3)c12,2.04% (active)
8,NC(=O)c1nc2c([nH]c1=O)CCCC2,101%
9,O=C(OCc1nc2nc(Cl)nc(N3CCOCC3)c2[nH]1)n1ccnc1,-30.1% (active)
10,O=[N+]([O-])c1ccc(NCSc2ccc(Cl)cc2)cc1,83.2%
11,O=C(CCCCC(=O)Nc1ccc2c(c1)/C(=C/c1ccc[nH]1)C(=O)N2)NO,107%
12,COc1ccc(C2=CN3CC=CC3CC2=O)cc1 (stereo unspecified),106%
13,CN1CCN(c2nc(C3=C(c4c[nH]c5ccccc45)C(=O)NC3=O)c3ccccc3n2)CC1,30.7%
14,NS(=O)(=O)c1ccc(CCn2c(SCC(=O)N/N=C/c3ccccc3O)nc3ccccc3c2=O)cc1,-25.5% (active)
15,COc1ccc(Cl)cc1NC(=O)c1c(NC(=O)C(F)(F)C(F)(F)F)sc2c1CCCCC2,12.4%
16,O=C1Nc2cc(-c3ccc(NS(=O)(=O)c4ccccc4)cc3)ccc2/C1=C/c1ccc[nH]1,95.7%
17,Cn1c(=O)c2c(nc(NC3=NS(=O)(=O)c4ccccc43)n2Cc2ccccc2)n(C)c1=O,112%
18,Cc1ccc2nc(NC(=O)CSc3nc(Nc4ccc([N+](=O)[O-])cc4)c(C#N)c(-c4ccccc4)n3)sc2c1,95.2%

row,Compound,growth
1,Nc1nc(N)c2c(n1)NC(c1ccc(Cl)cc1)CC(c1cccc(Nc3ccncc3)c1)=N2 (stereo unspecified),39%
2,CN1CCN(Cc2ccc(NC(=O)c3cncc(C#Cc4cnc5ccc(Cl)nn45)c3)cc2C(F)(F)F)CC1,-17.6% (active)
3,C=C1C(=O)O[C@H]2[C@H]1CC/C(Cn1cc(-c3ccccc3)nn1)=C\CC[C@@]1(C)O[C@@H]21,-28.9% (active)
4,C#Cc1c(I)n(C2OC(CO[Si](C)(C)C(C)(C)C)C3OC(C)(C)OC32)c(=O)[nH]c1=O (stereo unspecified),20.1%
5,COC(=O)C1(C)COP(=O)(Nc2ccc(OC)cc2)OC1 (stereo unspecified),94.7%
6,COc1cc(-c2cc(/C=C3\C(=O)Nc4cc(Cl)ccc43)[nH]n2)cc(OC)c1OC,-34.9% (active)
7,O=C(NCc1ccccc1)C1CN(c2ccc(Cl)cc2)N(c2ccc(Cl)cc2)C1=O (stereo unspecified),81.7%
8,COC1CCC(N2C(=O)CNc3ncc(-c4ccc(C(C)(C)O)nc4)nc32)CC1 (stereo unspecified),11.2%
9,COCCCNc1nc(NC(=O)c2cc(Br)cc(C(F)(F)F)c2)cc(-c2cccnc2)n1,94.6%
10,CCOC(=O)/C(=C\c1ccc(-c2ccccc2)cc1)C(C)=O,93.7%
11,ONc1nc(NO)c2[nH]cnc2n1,15.1%
12,CC1=CN2C(=NC3=C(CCCC/C3=C\c3ccccc3)C2c2ccccc2)S1 (stereo unspecified),102%
13,NS(=O)(=O)c1ccc(-n2ncc3c(N/N=C/c4ccccc4)ncnc32)cc1,83.1%
14,O=C(Nc1nc2ccc(C(=O)N3CCN(/C=C/c4ccccc4)CC3)cc2s1)c1ccc(NCCc2ccccc2)c([N+](=O)[O-])c1,80.5%
15,Nc1ccc(C2=NN(C(=O)c3cc(-c4ccc(Cl)cc4)nc4ccccc34)C(c3ccc(Cl)cc3)C2)cc1 (stereo unspecified),-4.63% (active)
16,COc1ccc(C2=NN(C(C)=O)C(c3cn(-c4ccccc4)nc3-c3ccc(Cl)cc3)C2)cc1 (stereo unspecified),3.16% (active)
17,Cc1cc2oc(/C=C/c3ccccc3)cc(=O)c2c(C)c1Cl,80.8%
18,CCCCCCCC/C=C/CCCCCCCCC1=NCCN1CCO,8.59% (active)
